The entries come from a sample that favours hits as a whole.
ST2 inh: inhibitors of human ST2 (IL1RL1) binding to IL-33, primary screen, biochemical, AlphaLISA | AlphaLISA ST2-Fc/biotin-IL-33 interaction, 1 h | inhibition, % for hits at 17 µM | 78,000 tested, 2.3% active | AID 1259354, 2018; in the data active = inhibition above about 30%
Target sequence (Q01638 whole entry, looked up): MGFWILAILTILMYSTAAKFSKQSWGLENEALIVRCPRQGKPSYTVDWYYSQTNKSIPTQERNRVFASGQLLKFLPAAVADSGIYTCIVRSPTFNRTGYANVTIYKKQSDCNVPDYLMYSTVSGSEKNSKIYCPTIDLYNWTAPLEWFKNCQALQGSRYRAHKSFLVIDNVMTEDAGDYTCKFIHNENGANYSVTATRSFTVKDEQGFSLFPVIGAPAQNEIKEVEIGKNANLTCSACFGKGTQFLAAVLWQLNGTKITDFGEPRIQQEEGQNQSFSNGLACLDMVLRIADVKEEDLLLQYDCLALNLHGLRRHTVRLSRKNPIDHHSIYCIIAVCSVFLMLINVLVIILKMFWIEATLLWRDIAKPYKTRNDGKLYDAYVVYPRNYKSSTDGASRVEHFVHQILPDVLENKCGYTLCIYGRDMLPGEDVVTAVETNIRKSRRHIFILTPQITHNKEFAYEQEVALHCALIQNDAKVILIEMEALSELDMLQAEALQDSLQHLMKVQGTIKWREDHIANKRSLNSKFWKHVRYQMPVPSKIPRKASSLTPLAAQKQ
Numbers without * were called inactive; i = inactive.

SMILES | ST2 inh
CNc1ncccc1C(=O)N(CCOC)Cc1ccc(C)cc1 | i
Cc1ccc(C2CC(c3ccc(F)cc3)=NN2c2ccccc2)o1 (configuration not stated) | 40%*
COc1ccc2c(c1)CCc1c(C(=O)NC3CCCC3)noc1-2 | i
O=c1c2ccccc2ncn1CCCOc1ccc(Cl)cc1Br | i
CC(C)c1ccc(-c2nccn2CCn2ccnn2)cc1 | i
O=C(c1cnn2ccccc12)N1C[C@H]2OC(=O)N(Cc3ccccn3)[C@H]2C1 | i
Cc1ccc(-n2c(SCC(=O)N3CCCCC3)nc3c(c2=O)SCC3)cc1 | i
O=C(Cc1ccc(-n2c(=O)[nH]c3ccsc3c2=O)cc1)N1CCC(N2CCCCC2)CC1 | i
C=CCn1c(=N)n(CC(O)c2ccc(-c3ccccc3)cc2)c2ccccc21 (configuration not stated) | i
N#CC1=C(N)Oc2n[nH]c(-c3ccccc3)c2C1c1ccc([N+](=O)[O-])cc1Cl (configuration not stated) | i
Cn1c(=O)c2c(nc(NCCO)n2Cc2ccccc2F)n(C)c1=O | i
COc1cccc(/C=C2\SC(N3CCN(C)CC3)=NC2=O)c1OC | i
O=C(CS(=O)(=O)c1cn(Cc2cccc(F)c2)c2ccccc12)Nc1ccc2c(c1)OCO2 | i
CCOc1ccc(S(=O)(=O)Nc2ccc(Cl)cn2)cc1 | i
CN(CCc1ccccn1)c1ncccc1CNC(=O)c1cnn2ccccc12 | i
C=CCOc1ccc(C=Nc2ccc(C)cc2C)c(O)c1 | 38%*
CC(C(=O)NCc1cccnc1)N1C(=O)COc2ccc(Cl)cc21 (configuration not stated) | i
Brc1ccc(Nc2nc(-c3ccccn3)cs2)cc1 | i
Cc1[nH]n(-c2ccccc2)c(=O)c1C(c1ccco1)c1c(C)[nH]n(-c2ccccc2)c1=O | 51%*
Cc1cc[n+](C2C(c3ccc([N+](=O)[O-])cc3)C(C#N)=C([S-])NC2(O)C2CC2)cc1 (configuration not stated) | 59%*
COc1cc(-c2ccc(C(F)(F)F)cn2)cc2c1OCCN(C(=O)CNC(C)=O)C2 | i
CC1=C(C(=O)Nc2ccc(C)cc2C)C(c2ccc(Cl)cc2)n2nnnc2N1 (configuration not stated) | i
CC1=CCC2CC1C(c1ccc(N(C)C)cc1)OC2(C)C (configuration not stated) | 60%*
CCC1=C(C)/C(=C\c2[nH]c(C)c(CC)c2C)N=C1C | 78%*
CN1C[C@@H](NC(=O)c2ccccc2)C[C@H]1c1nc(-c2ccc(F)cc2)no1 | i
SMILES | ST2 inh
COc1ccc(OCC(=O)Nc2cc(C)ccc2OCc2cc(=O)n3oc(C)cc3n2)cc1 | i
O=C1NC(=Nc2ccccc2)c2c1cccc2[N+](=O)[O-] | i
COCCNC(=O)CN1C(=O)/C(=C\c2ccc(Cl)cc2)Sc2ccccc21 | i
O=C(CCC(=O)NC1CCCCCC1)NC1CCCCCC1 | i
CC(C)c1ccc(N(C(=O)c2cccc(F)c2)C2C=CS(=O)(=O)C2)cc1 (configuration not stated) | i
COCC1(C(=O)NCc2ccc(-c3ccccn3)s2)CCC1 | i
CN(C)CCC1CCCCN1Cc1ccc(F)c(C(F)(F)F)c1 (configuration not stated) | i
COc1ccc(/C=C2\C(=O)Nc3ccc(Br)cc32)c(OC)c1OC | i
O=C(c1ccc(C2CCCO2)s1)N1C[C@@H]2[C@H](C1)[C@H]1CC[C@@H]2O1 (some centres not stated) | i
CCC(C(=O)Nc1cccc(C)n1)c1ccccc1 (configuration not stated) | i
C=CCn1c(C(Cc2ccccc2)NC(=O)c2cccs2)nc2ccccc21 (configuration not stated) | i
COc1cccc(C(=O)Nc2ccccc2C(=O)NC2CCCCC2)c1 | i
COc1ccccc1C=C1C(=O)OC(C)(c2ccccc2)OC1=O (configuration not stated) | i
Cc1ccc([C@@H]2Nc3ccc(C(=O)O)cc3[C@@H]3C=CC[C@@H]32)cc1 | 34%*
COc1ccc(N=c2scc(-c3ccc(I)cc3)n2CCO)cc1 | 55%*
Cc1nc2c(NCC3(COc4ccccc4)CC3)ncnc2o1 | i
CCc1ccc(Cn2c(CNS(=O)(=O)c3ccccc3)nc3cccnc32)cc1 | i
Cn1cc(SCc2ccc(Cl)cc2)c2ccccc21 | i
O=[N+]([O-])c1ccccc1CN1C[C@H](O)C[C@H]1c1nc(Cc2ccc(F)cc2Cl)no1 | i
Cc1ccc(C(=O)Nc2c(F)c(F)c(F)c(F)c2F)cc1C | i
Cc1ccccc1NC(=O)C1C2CCCCC21 (configuration not stated) | i
COCC(=O)N1Cc2c(ncn2Cc2ccc(OC)cc2)C[C@H]1C(=O)OC | 68%*
O=C(CCS(=O)(=O)c1cccc2nonc12)NCc1cccs1 | i
CCOc1ccc2nc(N=Cc3nc(-c4ccc(Br)cc4)oc3O)sc2c1 | i
Cc1ccc(C)c(NS(=O)(=O)c2ccc(NC(=O)c3ccccc3C)cc2)c1 | i
SMILES | ST2 inh
Cc1cc2c(c(=O)o1)C(c1ccccc1OCc1ccccc1Cl)C(C#N)=C(N)O2 (configuration not stated) | i
CCOC(=O)CN1C(=O)C(CC)Oc2ccc(C)cc21 (configuration not stated) | i
O=C(NC1CC(=O)N(C2CCCCCC2)C1)c1ccccc1-c1ncc[nH]1 (configuration not stated) | i
Cc1ccc(-c2ccc(C=C3C(=O)OC(C)(C(C)(C)C)OC3=O)o2)cc1[N+](=O)[O-] (configuration not stated) | i
CCc1cc2c(C)cc(=O)oc2c(CN2CCCCC2CC)c1O (configuration not stated) | i
O=C(Nc1ccccn1)Nc1ccc(F)cc1F | i
CCOC(=O)C(C)(C)Sc1nc2c(c(=O)n1-c1ccc(Cl)cc1)SCC2 | i
c1cncc(-c2nnc([C@H]3CCN(Cc4ccncc4)C3)o2)c1 | i
COc1ccccc1N1CCN(Cc2cc(OC)c(O)c([N+](=O)[O-])c2)CC1 | i
CC(C)C/C=C(\CN1CCN2C(=O)CNC(=O)C2C1)c1ccccc1 (configuration not stated) | i
CCOc1cc(C2C(C#N)=C(N)Oc3n[nH]c(C(C)C)c32)cc([N+](=O)[O-])c1O (configuration not stated) | i
COc1ccc2nc3oc(C(=O)NCc4cccs4)cc3cc2c1 | 35%*
COc1ccc(N2CCN(S(=O)(=O)c3ccc(OC)cc3)CC2)cc1 | i
N#Cc1c(-c2cccs2)cc(-c2ccccc2)nc1SCC(N)=O | i
O=C(Nc1ccccc1)N[C@H]1C[C@H]2C(=O)NC[C@@H](CCC(=O)N3CCN(c4ccccn4)CC3)N2C1 | i
CC(C)C(C(=O)NC1CCCCC1)N1C(=O)c2ccccc2C1=O (configuration not stated) | i
COc1ccc(Cl)cc1NC(=O)C(NS(=O)(=O)c1cccs1)C(C)C (configuration not stated) | i
O=C(O)C1CN=C(Cc2ccc(Cl)cc2)N1 (configuration not stated) | i
O=C(CN1C(=O)S/C(=C\C=C\c2ccccc2)C1=O)Nc1ccc(C(=O)O)cc1 | 32%*
COc1ccc(N2CCN(Cc3ccc4nonc4c3)C(C)C2)cc1 (configuration not stated) | 31%*
N#CSCC(=O)n1c2c(c3ccccc31)CCCC2 | i
CCN(CC)c1nc(C)nc2c1sc1nc3c(cc12)COC(C)(C)C3 | i
COc1c(F)cc(-c2c(-c3ccccc3)ncn2CCC(C)O)cc1F (configuration not stated) | i
CC(C)c1cc(NC2CC(=O)N(CC(C)(C)C)C2)nc(C(F)(F)F)n1 (configuration not stated) | 31%*

Screening results as filed in PubChem BioAssay.
